# Source: PubChem (Broad Institute)
# c-Myc SMM – binds human c-Myc on microarray; actives 1.5% (n = 17,000); AID 624141; small molecule microarray, His-c-Myc binding, anti-His fluorescence; calls only;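 active = spot fluorescence over background with P-value below 7% in all four replicate spots, showing protein binding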;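 also: score is binary with 100 for all four spots passing and 0 otherwise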
# Target sequence (P01106 whole entry, looked up): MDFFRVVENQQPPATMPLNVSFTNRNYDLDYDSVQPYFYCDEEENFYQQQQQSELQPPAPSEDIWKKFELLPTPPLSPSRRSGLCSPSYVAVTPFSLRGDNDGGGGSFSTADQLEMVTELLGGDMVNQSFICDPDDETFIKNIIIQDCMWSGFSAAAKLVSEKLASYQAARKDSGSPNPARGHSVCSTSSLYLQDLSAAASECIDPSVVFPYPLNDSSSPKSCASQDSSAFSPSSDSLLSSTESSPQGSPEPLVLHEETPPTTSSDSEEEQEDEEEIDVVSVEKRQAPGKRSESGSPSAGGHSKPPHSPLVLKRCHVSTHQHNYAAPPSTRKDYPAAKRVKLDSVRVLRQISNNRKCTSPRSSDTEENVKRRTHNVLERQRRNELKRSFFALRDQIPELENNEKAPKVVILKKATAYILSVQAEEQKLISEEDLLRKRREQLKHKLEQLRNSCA
# NFkB SMM – NF-kappa-B p105 (human) binding; P19838; Small molecule microarray, anti-His fluorescence binding; calls only; actives 1.3% (n = 17,000);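 active = spot fluorescence over background significantly raised, with a chance value under 7% in all four replicate spots of the compound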;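 also: probe protein is his-tagged human p50 processed subunit at 1 µg/ml; raw spot fluorescence signals with no normalization applied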
# STAT3 binder – STAT3 (human) binding; Small molecule microarray, His-STAT3 binding, anti-His fluorescence; actives 0.2% (n = 17,000); P40763; calls only;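 active = compounds whose four printed spots each show fluorescence over background unusually high for their array block, chance value under 7%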
# mut p53 SMM – binders of human mutant p53. actives 0.4% (n = 17,000). calls only. small molecule microarray binding, anti-GST fluorescence;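 active = compounds whose four printed spots each glow above background more than chance allows, each with a p-value under 7%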
# mut p53 react – mutant p53 pathway reactivation; SW480 PUMA-promoter luciferase; activation, % at 9.98 µM; actives 1.5% (n = 28,000); in the data active = activation above about 52%
# Active calls of the source: *; i = inactive; nt = no result given; + = active, no number. An excerpt weighted towards active compounds, which were near 2.6% of everything screened.
SMILES,c-Myc SMM,NFkB SMM,STAT3 binder,mut p53 SMM,mut p53 react
C[C@@H]1CCCCO[C@@H](CN(C)C(=O)Nc2cccc3ccccc23)[C@H](C)CN([C@H](C)CO)C(=O)c2cc(NC(=O)c3ccncc3)ccc2O1,+,+,i,i,-34.1
C[C@@H]1CCCCO[C@H](CN(C)C(=O)Nc2ccccc2)[C@@H](C)CN([C@@H](C)CO)C(=O)c2cc(NC(=O)CCC(F)(F)F)ccc2O1,+,i,i,i,-2.2
C[C@@H]1CCCCO[C@@H](CN(C)C(=O)Nc2cccc3ccccc23)[C@H](C)CN([C@H](C)CO)C(=O)c2cc(N(C)C)ccc2O1,+,+,i,i,-37.6
Cc1cc(OCc2noc(CSc3ccc(C(F)(F)F)cn3)n2)cc(C)c1Cl,nt,nt,nt,nt,3.4
CCn1c(SCC(=O)Nc2ccccc2OC)nnc1-c1ccc(Br)cc1,nt,nt,nt,nt,-2.3
Cc1ccnc(NC(c2ccc([N+](=O)[O-])cc2)c2ccc3ccc(C)nc3c2O)c1 (stereo not drawn),nt,nt,nt,nt,-45.5
Cc1ccccc1-c1nc2cc(NC(=O)COc3ccc(Cl)cc3)ccc2o1,nt,nt,nt,nt,71.4*
C[C@@H]1CN([C@@H](C)CO)C(=O)c2cccc(NC(=O)Nc3ccccc3)c2O[C@@H]1CN(C)C(=O)NC1CCCCC1,i,i,i,i,-9.7
C[C@@H]1CCCCO[C@@H](CN(C)C(=O)Nc2ccccc2)[C@H](C)CN([C@H](C)CO)C(=O)c2cc(NC(=O)CCC(F)(F)F)ccc2O1,i,i,i,i,-6.4
COc1cccc2cc(-c3nnc(SCC(=O)Nc4cccc(Br)c4)n3C)oc12,nt,nt,nt,nt,-64.9
O=C(Nc1ccccc1)N[C@@H](Cc1ccccc1)Cn1cc(CN2C(=O)COC[C@H]2c2ccccc2)nn1,i,i,i,i,nt
Cc1cc(NC(=O)CN(c2ccc(Cl)c(C(F)(F)F)c2)S(C)(=O)=O)ccc1Br,nt,nt,nt,nt,1.5
O=C(Cn1cc(Br)c([N+](=O)[O-])n1)Nc1ccccc1F,i,i,i,i,-3.4
O=C(NCc1ccccn1)C(=O)Nc1ccccc1F,nt,nt,nt,nt,60.5*
C[C@@H]1CN([C@@H](C)CO)C(=O)c2cc(NC(=O)c3ccncc3)ccc2O[C@@H](C)CCCCO[C@@H]1CN(C)C(=O)Nc1ccccc1,i,i,i,i,4.3
C[C@@H]1CN([C@H](C)CO)C(=O)c2cccc(NC(=O)NC3CCCCC3)c2O[C@H]1CN(C)C(=O)Nc1ccc(C(F)(F)F)cc1,+,+,i,i,1.8
Cn1ccc2cc3c(cc21)CCN3C(=O)Nc1cccnc1,i,i,i,i,68.6*
O=C(COc1ccc(Cl)cc1Cl)Nc1cccc(-c2nnc(-c3ccccc3)o2)c1,nt,nt,nt,nt,38.7
Cc1noc(C)c1NC(=O)Nc1ccc2c(c1)C(=O)N([C@@H](C)CO)C[C@@H](C)[C@@H](CN(C)C(=O)C1CCCCC1)OCCCC[C@H](C)O2,+,i,i,i,5.8
Cc1noc(C)c1NC(=O)Nc1ccc2c(c1)C(=O)N([C@H](C)CO)C[C@H](C)[C@H](CN(C)C(=O)C1CCCCC1)OCCCC[C@H](C)O2,i,i,+,i,-1.1
N#CCc1ccc(NC(=O)Cc2ccccc2[N+](=O)[O-])cc1,i,i,i,i,-2.4
CCN(CC)C(=O)c1cc(-c2ccc(Cl)c(Cl)c2)on1,nt,nt,nt,nt,72.4*
Cc1cc(=O)oc2cc(NC(=S)NCCCN3CCCC3=O)ccc12,nt,nt,nt,nt,38.7
C[C@@H]1CN([C@@H](C)CO)C(=O)c2cccc(NC(=O)C3CCOCC3)c2O[C@H]1CN(C)Cc1ccc(Cl)c(Cl)c1,+,i,i,i,-4.4
COc1ccc(-c2coc3cc(O[C@@H]4O[C@H](CO)[C@@H](O)[C@H](O)[C@H]4O)ccc3c2=O)cc1,i,i,i,i,11.3
SMILES,c-Myc SMM,NFkB SMM,STAT3 binder,mut p53 SMM,mut p53 react
COc1ccccc1CN1CCN(Cc2ccc(OC)c(OC)c2OC)CC1,i,i,i,i,-10.3
O=C(CCCCCC/C=C/c1ccc2c(c1)OCO2)N1CCCCC1,i,i,i,i,9.9
CC1OC(OC2C(OC(=O)C34CCC(C)(C)CC3C3=CCC5C6(C)CCC(OC7OC(CO)C(OC8OC(C(=O)O)C(OC9OCC(O)C(O)C9O)C(O)C8O)C(O)C7O)C(C)(CO)C6CCC5(C)C3(C)CC4)OC(COC3OCC(O)C(O)C3O)C(O)C2O)C(O)C(O)C1O (stereo not drawn),i,i,i,i,2.4
C[C@H]1CN([C@@H](C)CO)C(=O)c2cccc(NC(=O)NC3CCCCC3)c2O[C@H]1CN(C)C(=O)Nc1ccc(C(F)(F)F)cc1,i,i,i,i,-40.5
N#Cc1c(NC(=O)c2cc3nc(-c4ccco4)cc(C(F)(F)F)n3n2)sc2c1CCC2,i,i,i,i,13.3
C[C@H]1CN([C@@H](C)CO)C(=O)c2cccc(NC(=O)NC3CCCCC3)c2O[C@H]1CN(C)C(=O)NC1CCCCC1,+,+,i,i,-2.7
O=c1c2ccccc2ncn1CCCOc1ccccc1[N+](=O)[O-],nt,nt,nt,nt,91.8*
C[C@@H]1O[C@@H](O[C@@H]2[C@@H](O)[C@H](O[C@@H]3[C@@H](O)[C@H](C)O[C@@H](O[C@H]4[C@H](O[C@H]5CC[C@@]6(C)C(CC[C@]7(C)C6CC=C6[C@@H]8CC(C)(C)CC[C@]8(C(=O)O)CC[C@]67C)[C@]5(C)CO)OC[C@H](O)[C@@H]4O)[C@@H]3O)O[C@H](CO)[C@H]2O[C@@H]2O[C@H](CO)[C@@H](O[C@@H]3OC[C@@H](O)[C@H](O)[C@H]3O)[C@H](O)[C@H]2O)[C@H](O)[C@H](O)[C@H]1O (stereo partly drawn),i,+,i,i,-9.9
COC(=O)c1sc(N2C(=O)C(=O)C(C(=O)c3ccc(OC)c(C)c3)C2c2ccco2)nc1C (stereo not drawn),nt,nt,nt,nt,27.3
Cc1noc(C)c1S(=O)(=O)Nc1ccc2c(c1)C(=O)N([C@H](C)CO)C[C@H](C)[C@@H](CN(C)C(=O)NC(C)C)OCCCC[C@H](C)O2,i,+,i,i,-5.5
COC1CC(OC2C(C)OC(OC3C(C)OC(OC4C(C)OCC(OC5C(O)C(O[C@H]6CC[C@@]7(C)C(=CC[C@]8(O)C7CC(OC(=O)c7ccccc7)[C@@]7(C)[C@]8(O)CC[C@@]7(O)C(C)=O)C6)OC(CO)C5OC5OC(CO)C(O)C(O)C5O)C4OC)CC3OC)CC2OC)OC(C)C1O (stereo partly drawn),+,+,i,i,-65.9
O=C1CC(O)[C@H]2[C@@H]3N1c1ccccc1[C@@]31CCN3C/C(=C/CO)[C@@H]2C[C@H]31 (stereo partly drawn),i,i,i,i,3.8
COC(=O)/C=C(\C)CCC1(C)C(C)CCC2(C)C(C)=CC(=O)CC21 (stereo not drawn),i,i,i,i,11.0
OCCCNc1ncnc2scc(-c3ccc(Br)cc3)c12,nt,nt,nt,nt,-17.8
C[C@H](CO)N1C[C@H](C)[C@@H](CN(C)Cc2ccc(C(F)(F)F)cc2)OCc2cnnn2CCCC1=O,+,+,i,i,13.7
COc1ccc(-c2coc3cc(OC(C)=O)cc(OC(C)=O)c3c2=O)cc1,i,i,i,i,129.6*
Cc1cc(O)c(Cc2c(O)cc(C)oc2=O)c(=O)o1,i,i,i,i,-3.4
C/C=C(\C)C(=O)O[C@@H]1[C@@H](OC(C)=O)C2[C@@]3(C)CC[C@H](OC4CC(OC)C(OC5CC(OC)C(OC6CC(OC)C(OC7OC(C)C(OC8OC(CO)C(O)C(O)C8O)C(OC)C7O)C(C)O6)C(C)O5)C(C)O4)CC3=CC[C@@]2(O)[C@@]2(O)CC[C@H](C(C)=O)[C@@]12C (stereo partly drawn),+,+,i,i,-0.8
